Assay outcomes (PubChem BioAssay)
Most compounds without a hit are left out; they make up all but 9.6% or so of the library.
HCT116 PTEN-null: suppresses growth of cells with PTEN deletion | HCT116 PTEN-null viability, CellTiter-Glo, 60 h; hits give low values | viability, % at 10 µM | 1.2% of 140,000 active | AID 827;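 active = viability at or below a set limit, 4 SD under the median of all tested compounds, cut at about 3.7% in these data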;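 also: PTEN knockout HCT116 line with beta catenin targeted HCT116 as companion control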
INS promoter inh: TRM-6 insulin promoter activity inhibition; TRM-6 cells (human fetal islet line), insulin promoter-eGFP reporter, imaging; reporter expression induced with tamoxifen; 0.9% of 130,000 active; inhibition, % at 2 µM;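 active = inhibition above the mean plus 3 SD, with well images judged a real hit on visual review, cut at about 60% in these data, passing the limit was not always enough; inconclusive = inhibition over the cutoff but images rejected on review; inactive = inhibition not above the cutoff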
HCT116 bCat-KO: beta-catenin-lacking colon tumor cell growth suppression; viability, % at 10 µM; AID 818; HCT116 beta-catenin knockout viability, CellTiter-Glo, 60 h; hits give low values; 1.5% of 140,000 active;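 active = viability at or under a set limit, the compound median less 4 SD, cut at about 6% in these data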
Insulin prom up: MIN6 insulin promoter up-regulation. MIN6 insulin promoter-GFP reporter, high-content imaging; hits give high values. z-score at 5 µM. 0.3% of 190,000 active. AID 1625;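 active = z-score above 3 at 5 µM with at least 500 cells counted in the well; inconclusive = wells under 500 cells, flagged as cytotoxic or low count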
L major viab: inhibitors of Leishmania major promastigote growth. Leishmania major promastigotes, resazurin fluorescence viability. inhibition, % at 10 µM. 9% of 200,000 active; in the data active = inhibition above about 50%;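 also: promastigotes grown with compound for 44 hours at 28 °C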
Autophagy mod: modulators of autophagy; AID 463193; MEF GFP-LC3 puncta imaging; test concentration mostly 10 µM; calls only at 10 µM (by protocol); 0.98% of 190,000 active;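 active = percentage of spot-positive cells more than 3 SD above its plate mean, without a fluorescence outlier flag or 80% toxicity; inconclusive = no clear call, values can overlap the other calls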
Large screens that a line does not name were inactive.

COc1cc(C(=O)Oc2ccccc2/C=N/NC(=O)c2ccc(Cl)cc2Cl)cc(OC)c1OC	HCT116 PTEN-null 2.4, HCT116 bCat-KO 2.7
Cn1c(C(=O)NCCc2c[nH]c3ccccc23)cc2sccc21	none (no result: INS promoter inh)
COc1cccc(OCCCCN2CCCCC2)c1	INS promoter inh inconclusive, L major viab 97
Cc1ccoc1C(=O)NCCNc1ccc(Cl)cc1[N+](=O)[O-]	L major viab 83
COc1cccc(Nc2nc(NCCO)c3ccccc3n2)c1	L major viab 101 (no result: Insulin prom up)
COC(=O)C(C)Sc1ccc2nnc(CCNS(=O)(=O)c3ccc(C)cc3)n2n1 (centres undefined)	none (no result: HCT116 PTEN-null, INS promoter inh, HCT116 bCat-KO)
O=C(CN1CCOCC1)N(c1ccccc1)c1ccc2ccccc2c1	none (no result: INS promoter inh)
COc1ccc2c(C)c(C)c(=O)oc2c1OC	none (no result: HCT116 PTEN-null, INS promoter inh, HCT116 bCat-KO)
O=C(O)CC1S/C(=N/N=C/C=C/c2ccccc2[N+](=O)[O-])NC1=O (centres undefined)	none
CCOC(=O)N1CCN(CC(=O)Nc2c(C(=O)OC)[nH]c3ccccc23)CC1	none
CCOC(=O)N1CCC(N2C(=O)c3ccccc3C2Nc2cc(C(=O)OC)cc(C(=O)OC)c2)CC1 (centres undefined)	L major viab 62 (no result: INS promoter inh)
Cc1nn(-c2ccccc2)c2c1C(c1ccc(Br)s1)C(C#N)=C(N)O2 (centres undefined)	L major viab 81 (no result: HCT116 PTEN-null, HCT116 bCat-KO)
Cc1cc(C)cc(NC(=O)Nc2ccc3ccccc3n2)c1	none (no result: HCT116 PTEN-null, INS promoter inh, HCT116 bCat-KO, L major viab, Autophagy mod)
COc1ccc(-c2nc(CN3CCN(c4cc(C)nc(C)c4)CC3)c(C)o2)c2ccccc12	L major viab 100.5 (no result: HCT116 PTEN-null, HCT116 bCat-KO)
c1ccc(COc2ccc(OCCCN3CCCCC3)cc2)cc1	L major viab 100
CCOC(=O)N1CCN(C(=O)CN(Cc2ccc(Cl)cc2)S(=O)(=O)c2ccc(C)cc2)CC1	L major viab 93
C=CCNC(=O)COc1ccc(S(=O)(=O)NC2CCCCC2)cc1	none
COc1ccc(OC)c(N(CC(=O)N2CCN(c3cc(Cl)ccc3C)CC2)S(C)(=O)=O)c1	Autophagy mod active
COc1ccc(O)c(/C=N/Nc2nc3ccccc3[nH]2)c1	L major viab 88 (no result: HCT116 PTEN-null, HCT116 bCat-KO)
CC1(C)CC(=O)C/C(=N/Nc2nc3ccccc3s2)C1	none (no result: HCT116 PTEN-null, HCT116 bCat-KO)
Cc1cc(C(=O)N/N=C/c2cccc([N+](=O)[O-])c2O)n[nH]1	none (no result: INS promoter inh)
Cc1cc(-c2ccccc2)nc2cc(C(=O)N(Cc3ccccc3)Cc3ccccc3)nn12	L major viab 53
COc1ccc(NC(=O)CCCn2c(=O)oc3ccccc32)cc1Cl	L major viab 58
COc1ccc(C(=O)N2CCNC(=O)C2CC(=O)Nc2ccc(C)cc2)cc1 (centres undefined)	L major viab 100 (no result: HCT116 PTEN-null, INS promoter inh, HCT116 bCat-KO)
CSc1nc(C)cc(C)c1S(=O)(=O)c1ccccc1C	none (no result: Insulin prom up)
CC(Cc1cccs1)NC(=O)Nc1ccc(Cl)cc1 (centres undefined)	none
CC1(C)COC(c2cc([N+](=O)[O-])ccc2Cl)=N1	none
COc1cc(C(=O)OC(C)C(=O)Nc2ccc3c(c2)OCO3)ccc1OCc1c(C)noc1C (centres undefined)	none
CN(C)CC/C=C1/c2cc(F)ccc2CSc2ccc(F)cc21	L major viab 99 (no result: Insulin prom up)
CCc1c(C)nc(SCC(=O)Nc2ccc3c(c2)OCCO3)[nH]c1=O	none (no result: HCT116 PTEN-null, HCT116 bCat-KO, Insulin prom up)
COc1ccc(N(CCCN2C(=O)c3cccc4cccc(c34)C2=O)C(=O)c2cccnc2)cc1	L major viab 51 (no result: HCT116 PTEN-null, HCT116 bCat-KO)
COc1ccc(N(CN2C(=O)c3ccccc3C2=O)C(=O)C(C)C)cc1	none (no result: INS promoter inh)
O=C(Nc1cccc(F)c1)/C(=C\c1cccnc1)NC(=O)c1ccco1	none (no result: HCT116 PTEN-null, INS promoter inh, HCT116 bCat-KO)
C=CCOc1ccc(C2C(C#N)=C(N)N(Nc3ccccc3)C3=C2C(=O)CC(C)(C)C3)cc1OC (centres undefined)	L major viab 89.3 (no result: INS promoter inh)
CC(C)(C)NCC(O)(c1ccc(Cl)cc1)c1ccc(Cl)cc1	none (no result: HCT116 PTEN-null, HCT116 bCat-KO)
COc1ccc(C(C)=O)cc1CSc1nc2ccccc2c(=O)n1-c1ccccc1	none (no result: INS promoter inh)
COc1ccc(C(=O)C[n+]2cc(-c3ccc(OC)cc3)n3c2CCCC3)cc1	Insulin prom up inconclusive, L major viab 99 (no result: HCT116 PTEN-null, HCT116 bCat-KO)
CCOc1ccc2nc(Nc3nc(CSc4nnnn4-c4ccccc4)cc(=O)[nH]3)nc(C)c2c1	L major viab 50 (no result: INS promoter inh)
O=S(=O)(c1ccc(Cl)c(Cl)c1)c1snnc1-c1ccccc1	HCT116 PTEN-null 1.3, HCT116 bCat-KO 1.2, L major viab 100
Cc1ccc(C(=O)NCc2ccco2)cc1[N+](=O)[O-]	none
Cc1cccc(N2CN(Cc3cccnc3)CNC2=S)c1	none (no result: INS promoter inh)
Cc1sc(-n2c(C)cc(/C=N/n3cnnc3)c2C)c(C#N)c1C	L major viab 77
CC(=O)N1CCCC(C(=O)c2ccc3c4c(cccc24)CC3)C1 (centres undefined)	none (no result: HCT116 PTEN-null, HCT116 bCat-KO)
O=C(c1ccc(C(F)(F)F)cc1)N1CCC(=O)N(C(COCc2ccccc2)Cc2ccccc2)CC1 (centres undefined)	none
Cn1c(=O)n(C)c2cc(NC(=O)COc3ccc(Cl)cc3)ccc21	Insulin prom up 3.02 (no result: HCT116 PTEN-null, HCT116 bCat-KO)
CCCC/C(=N\NC(=O)c1ccc(Br)o1)c1ccccc1	L major viab 89
Cc1nn(-c2ccccc2)c(N2CCCC2)c1/C=N/NC(=O)c1cccc(S(=O)(=O)Nc2ccc(Cl)cc2)c1	L major viab 52
Cc1ccc(SCc2cc(=O)[nH]c(N3CCOCC3)n2)cc1	none
N#CCCn1cc(C(=O)Nc2ccccc2Br)c(-c2cccs2)n1	none
CC(C)C(NC(=O)/C=C/c1cccc([N+](=O)[O-])c1)C(C)C	none
CCCCOC(=O)Cn1c(=O)c2c(nc3n2CCCCN3c2ccc(C)cc2)n(C)c1=O	none
NCC/C=C1/c2ccccc2CSc2ccccc21	L major viab 54 (no result: Insulin prom up)
Cc1c(Cl)cccc1N1C(=O)CC(NNC(=O)c2cccs2)C1=O (centres undefined)	none (no result: HCT116 PTEN-null, HCT116 bCat-KO)
CCn1ncc(Br)c1C(=O)Nc1sc2c(c1C(N)=O)CCC2	Insulin prom up 3.46
Cc1cc(C)nc(NC(=O)c2ccc(Cl)cc2Cl)n1	none (no result: HCT116 PTEN-null, HCT116 bCat-KO)
COc1cccc(C(=O)Oc2c(Br)cc(Br)cc2/C=N/NC(=O)c2cc(C)[nH]n2)c1	L major viab 78.1 (no result: HCT116 PTEN-null, INS promoter inh, HCT116 bCat-KO)
Cc1ccc(-c2csc3ncnc(Oc4cccc5ccc(C)nc45)c23)cc1	none
CCCC(C)(C)NC(=O)CCCCC(=O)NC(C)(C)CCC	none (no result: INS promoter inh)
Cc1nc2ncnn2c(N2CCN(C(=O)c3cccc(F)c3)CC2)c1Cc1ccccc1	none (no result: INS promoter inh)
CCOc1cc(/C=N\NC(N)=O)cc(Br)c1OC(C)C	none
O=C(Nn1c(-c2ccc(F)cc2)nc2ccccc2c1=O)c1cccnc1	none (no result: HCT116 PTEN-null, HCT116 bCat-KO)
COc1ccc(Cl)cc1NC(=O)CN1CCC(n2nnc3cc(C)ccc32)CC1	none (no result: INS promoter inh)
COc1ccccc1NC(=S)N(Cc1ccc(C)cc1)Cc1ccccn1	L major viab 91.3 (no result: HCT116 PTEN-null, INS promoter inh, HCT116 bCat-KO, Insulin prom up)
CCC(CC)C(=O)N(CCc1ccc(OC)cc1)Cc1nc2ccccc2c(=O)[nH]1	L major viab 100
N#C/C(=C\c1cccc(NC(=O)c2ccccc2Cl)c1)C(=O)NCCc1ccccc1	HCT116 PTEN-null 1.5, HCT116 bCat-KO 1.2, L major viab 99 (no result: INS promoter inh)
Cc1ccc(S(=O)(=O)Nc2ccc(C(OC(=O)c3ccccc3[N+](=O)[O-])(C(F)(F)F)C(F)(F)F)cc2)cc1	L major viab 100
CCOC(=O)c1sc(Nc2nc3cc4c(cc3s2)OCO4)cc1C	none (no result: INS promoter inh)
CCOc1ccccc1NC(=O)C(=O)N/N=C/c1ccc([N+](=O)[O-])cc1	none (no result: HCT116 PTEN-null, INS promoter inh, HCT116 bCat-KO)
Cc1ccc(N2NC(C)(c3cccs3)NC2=S)cc1 (centres undefined)	L major viab 88.5
COc1ccc(Br)cc1CN1CCCC(C(=O)N2CCCCCC2)C1 (centres undefined)	L major viab 85
